Over roughly 16,000 sequences, “rpm ratio (pull-down/input)” has its median near 0.5; the highest 2% begin near 5.5. The full list was thinned out, with the highest values kept by preference.

This assay deals with T1, MBP-FoxP3dN (Mus musculus, UniProt Q99JB6 188-423).
T1 sequence: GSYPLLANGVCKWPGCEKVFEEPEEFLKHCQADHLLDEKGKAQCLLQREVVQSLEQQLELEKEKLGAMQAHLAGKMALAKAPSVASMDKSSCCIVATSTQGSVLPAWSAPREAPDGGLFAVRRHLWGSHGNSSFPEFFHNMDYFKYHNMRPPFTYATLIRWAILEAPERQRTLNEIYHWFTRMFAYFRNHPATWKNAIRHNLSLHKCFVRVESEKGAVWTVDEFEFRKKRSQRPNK
As to the kind of experiment: PD-seq (MBP pull-down with sequencing); 20 mM Tris-HCl pH 7.5, 100 mM NaCl, 1.5 mM MgCl2, 0.4 uM protein, 0.1 uM dsDNA library, 30 min, room temperature, amylose pull-down; high values mean tight binding. The conditions noted are these: protein: recombinant; tags: His6-MBP; chain copies: 2; dsDNA, one strand shown. The procedure, abridged:
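His6-MBP-tagged mouse FoxP3 or FoxP1 fragment lacking the N-terminus, expressed in E. coli, was mixed at 0.4 µM with 0.1 µM Klenow-filled double-stranded degenerate DNA library. Incubation was 30 min at room temperature in Tris pH 7.5 buffer with NaCl and MgCl2. Complexes were caught on amylose resin and washed three times; DNA was released with proteinase K, PCR-barcoded and Illumina-sequenced. Binding is reads-per-million enrichment, pull-down over input, with replicates pooled.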
As to “GATGATTGTTCTCCCAGCTGATGAATTCATGATGTCGAGTAAACAAATTTTCCTAATCTTTCTGTTCAAGCGCCATCTAC”, the binding signal is 0.987 RPM ratio (pull-down/input). Regarding “GATGATTGTTCTCCCAGCTGATGAATTTTTTTACTCGAGTAAACAAATTTTCCTAATCTTTCTGTTCAAGCGCCATCTAC”, the binding signal is 0.35 RPM ratio (pull-down/input). Take “GATGATTGTTCTCCCAGCTGATGAATTAGGGCATTCGAGTAAACAAATTTTCCTAATCTTTCTGTTCAAGCGCCATCTAC”: the binding signal is 5.05 RPM ratio (pull-down/input). The same measure for “GATGATTGTTCTCCCAGCTGATGAATTAGCGCATTCGAGTAAACAAATTTTCCTAATCTTTCTGTTCAAGCGCCATCTAC”: 7.23 RPM ratio (pull-down/input).

Consider “GATGATTGTTCTCCCAGCTGATGAATTTAGAGACTCGAGTAAACAAATTTTCCTAATCTTTCTGTTCAAGCGCCATCTAC”, for which the binding signal is 0.585 RPM ratio (pull-down/input).

In the case of “GATGATTGTTCTCCCAGCTGATGAATTGGATCGTTCGAGTAAACAAATTTTCCTAATCTTTCTGTTCAAGCGCCATCTAC”, the binding signal is 0.402 RPM ratio (pull-down/input). On to “GATGATTGTTCTCCCAGCTGATGAATTTCACGCATCGAGTAAACAAATTTTCCTAATCTTTCTGTTCAAGCGCCATCTAC”, for which the binding signal was 1.01 RPM ratio (pull-down/input). Turning to “GATGATTGTTCTCCCAGCTGATGAATTATGAATTTCGAGTAAACAAATTTTCCTAATCTTTCTGTTCAAGCGCCATCTAC”, the binding signal is 1.57 RPM ratio (pull-down/input). The same measure for “GATGATTGTTCTCCCAGCTGATGAATTGAGTTAATCGAGTAAACAAATTTTCCTAATCTTTCTGTTCAAGCGCCATCTAC”: 0.369 RPM ratio (pull-down/input). On to “GATGATTGTTCTCCCAGCTGATGAATTACGCATGTCGAGTAAACAAATTTTCCTAATCTTTCTGTTCAAGCGCCATCTAC”, for which the binding signal is 6.15 RPM ratio (pull-down/input). Regarding “GATGATTGTTCTCCCAGCTGATGAATTGTCCTATTCGAGTAAACAAATTTTCCTAATCTTTCTGTTCAAGCGCCATCTAC”, the binding signal was 0.45 RPM ratio (pull-down/input).

Turning to “GATGATTGTTCTCCCAGCTGATGAATTCAATTTGTCGAGTAAACAAATTTTCCTAATCTTTCTGTTCAAGCGCCATCTAC”, the binding signal was 2.23 RPM ratio (pull-down/input). On to “GATGATTGTTCTCCCAGCTGATGAATTGTGTTTCTCGAGTAAACAAATTTTCCTAATCTTTCTGTTCAAGCGCCATCTAC”, for which the binding signal was 4.32 RPM ratio (pull-down/input). For “GATGATTGTTCTCCCAGCTGATGAATTTTTGTAGTCGAGTAAACAAATTTTCCTAATCTTTCTGTTCAAGCGCCATCTAC”, the binding signal was 0.53 RPM ratio (pull-down/input). Turning to “GATGATTGTTCTCCCAGCTGATGAATTCTATAGCTCGAGTAAACAAATTTTCCTAATCTTTCTGTTCAAGCGCCATCTAC”, the binding signal is 0.43 RPM ratio (pull-down/input). For “GATGATTGTTCTCCCAGCTGATGAATTTGCATTGTCGAGTAAACAAATTTTCCTAATCTTTCTGTTCAAGCGCCATCTAC”, the binding signal was 5.29 RPM ratio (pull-down/input). In the case of “GATGATTGTTCTCCCAGCTGATGAATTCTGTGTATCGAGTAAACAAATTTTCCTAATCTTTCTGTTCAAGCGCCATCTAC”, the binding signal is 5.85 RPM ratio (pull-down/input).

As to “GATGATTGTTCTCCCAGCTGATGAATTCAATTGATCGAGTAAACAAATTTTCCTAATCTTTCTGTTCAAGCGCCATCTAC”, the binding signal was 1.07 RPM ratio (pull-down/input). Next, “GATGATTGTTCTCCCAGCTGATGAATTTAGCCATTCGAGTAAACAAATTTTCCTAATCTTTCTGTTCAAGCGCCATCTAC”: 4.73 RPM ratio (pull-down/input); “GATGATTGTTCTCCCAGCTGATGAATTGTAGTAATCGAGTAAACAAATTTTCCTAATCTTTCTGTTCAAGCGCCATCTAC”: 1.03 RPM ratio (pull-down/input).

Turning to “GATGATTGTTCTCCCAGCTGATGAATTTTCCCACTCGAGTAAACAAATTTTCCTAATCTTTCTGTTCAAGCGCCATCTAC”, the binding signal was 0.213 RPM ratio (pull-down/input). Turning to “GATGATTGTTCTCCCAGCTGATGAATTACCACTGTCGAGTAAACAAATTTTCCTAATCTTTCTGTTCAAGCGCCATCTAC”, the binding signal was 0.41 RPM ratio (pull-down/input).

“GATGATTGTTCTCCCAGCTGATGAATTTCCGTTATCGAGTAAACAAATTTTCCTAATCTTTCTGTTCAAGCGCCATCTAC”: the binding signal was 0.615 RPM ratio (pull-down/input). On to “GATGATTGTTCTCCCAGCTGATGAATTCAGTTCGTCGAGTAAACAAATTTTCCTAATCTTTCTGTTCAAGCGCCATCTAC”, for which the binding signal is 0.758 RPM ratio (pull-down/input). For “GATGATTGTTCTCCCAGCTGATGAATTATTTTATTCGAGTAAACAAATTTTCCTAATCTTTCTGTTCAAGCGCCATCTAC”, the binding signal was 0.489 RPM ratio (pull-down/input). On to “GATGATTGTTCTCCCAGCTGATGAATTAGTTTGCTCGAGTAAACAAATTTTCCTAATCTTTCTGTTCAAGCGCCATCTAC”, for which the binding signal is 5.59 RPM ratio (pull-down/input). Take “GATGATTGTTCTCCCAGCTGATGAATTGTCTATTTCGAGTAAACAAATTTTCCTAATCTTTCTGTTCAAGCGCCATCTAC”: the binding signal is 1.18 RPM ratio (pull-down/input).

Take “GATGATTGTTCTCCCAGCTGATGAATTTTGAGCCTCGAGTAAACAAATTTTCCTAATCTTTCTGTTCAAGCGCCATCTAC”: the binding signal is 0.568 RPM ratio (pull-down/input).

As to “GATGATTGTTCTCCCAGCTGATGAATTTTCTGTTTCGAGTAAACAAATTTTCCTAATCTTTCTGTTCAAGCGCCATCTAC”, the binding signal is 0.343 RPM ratio (pull-down/input). Next, “GATGATTGTTCTCCCAGCTGATGAATTATTCAGATCGAGTAAACAAATTTTCCTAATCTTTCTGTTCAAGCGCCATCTAC”: 0.24 RPM ratio (pull-down/input); “GATGATTGTTCTCCCAGCTGATGAATTGGTATGGTCGAGTAAACAAATTTTCCTAATCTTTCTGTTCAAGCGCCATCTAC”: 1.45 RPM ratio (pull-down/input). In the case of “GATGATTGTTCTCCCAGCTGATGAATTCAGGCGATCGAGTAAACAAATTTTCCTAATCTTTCTGTTCAAGCGCCATCTAC”, the binding signal is 0.508 RPM ratio (pull-down/input). Take “GATGATTGTTCTCCCAGCTGATGAATTTCAGCATTCGAGTAAACAAATTTTCCTAATCTTTCTGTTCAAGCGCCATCTAC”: the binding signal was 4.99 RPM ratio (pull-down/input).

These data come from PMC12820563, “FoxP3 forms a head-to-head dimer in vivo and stabilizes its multimerization on adjacent microsatellites”.
